A short description of assay [1]: ATG_CRE_CIS: Attagene CIS-FACTORIAL HepG2 Assay for human cAMP Responsive Element (CRE) binding protein 3 (AID 2282926). The settings on record: HepG2 CRE cis-reporter, Attagene multiplexed mRNA; actives raise or lower the signal. Put shortly: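 Endogenous transcription factor activity read via CRE-regulated reporter transcripts in transfected HepG2 cells. After 24 h exposure, RNA was reverse-transcribed, amplified, fluorescently labelled and sized by capillary electrophoresis; gain or loss fitted against DMSO.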

In assay [2] the target is CCAAT/enhancer-binding protein beta (Homo sapiens) (UniProt P17676). The experiment in a line: ATG_C_EBP_CIS: Attagene CIS-FACTORIAL HepG2 Assay for human CCAAT/Enhancer Binding Protein (C/EBP) beta (AID 2282927). The settings on record: HepG2 Attagene cis-factorial transcription factor reporter; actives raise or lower the signal. In a few lines: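 HepG2 transiently transfected with multiplexed reporter units under cis-regulatory promoters reporting endogenous C/EBPb activity. After 24 h exposure, reporter mRNA assayed by RT-PCR, fluorescent labelling, HpaI digestion and capillary electrophoresis; bidirectional fitting versus DMSO.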

A short description of assay [3]: ATG_CMV_CIS: Attagene CIS-FACTORIAL HepG2 Assay for human CMV (Internal Marker) (AID 2282928).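 Note: endpoint acts as a background internal control marker rather than a target.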 The settings on record: HepG2 CMV promoter reporter, transcription factor profiling; actives raise or lower the signal. In a few lines:
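Readout: fluorescent reporter cDNA fragments separated by capillary electrophoresis after RT-PCR and HpaI cut. Cells: HepG2 carrying transfected cis-promoter reporter constructs, dosed 24 h. Endpoint serves as background internal-marker control, fit bidirectionally versus DMSO.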

The nature of assay [4]: ATG_DR4_LXR_CIS: Attagene CIS-FACTORIAL HepG2 Assay for human Liver X Receptor (LXR), DR4 submotif (AID 2282929). The settings on record: HepG2 Attagene DR4 cis-reporter, mRNA transcription; actives raise or lower the signal. Put shortly:
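HepG2, transient MRTU transfection, cis-element (DR4) promoter; 24 h compound exposure; total RNA → oligo(dT) RT → PCR → 6-FAM primer extension → HpaI cut → CE. Gain/loss vs DMSO, bidirectional fit.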

In assay [5] the target is Aryl hydrocarbon receptor (Homo sapiens) (UniProt P35869). Briefly: ATG_Ahr_CIS: Attagene CIS-FACTORIAL HepG2 Assay for human Aryl Hydrocarbon Receptor (Ahr) (AID 2282930). The settings on record: HepG2 AhR cis-factorial reporter transcription; actives raise or lower the signal. Put shortly: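 HepG2 cells transiently transfected with cis-element-driven multiplexed reporter units; endogenous AhR activity read as reporter mRNA 24 h after dosing, via RT-PCR, 6-FAM labelling, HpaI digestion and capillary electrophoresis. Bidirectional fit relative to DMSO.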

Assay [6] can be described thus: ATG_AP_1_CIS: Attagene CIS-FACTORIAL HepG2 Assay for human Activator Protein 1 (AP-1) (AID 2282931). The settings on record: HepG2 Attagene cis-factorial AP-1 reporter mRNA; actives raise or lower the signal. Put shortly:
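Transient MRTU transfection of HepG2 → 24 h chemical treatment → RNA isolation, RT-PCR, 6-FAM labelling, HpaI digest → capillary electrophoresis. Fit: bidirectional, DMSO negative control.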

A short description of assay [7]: ATG_AP_2_CIS: Attagene CIS-FACTORIAL HepG2 Assay for human Activator Protein 2 (AP-2) (AID 2282932). The settings on record: HepG2 AP-2 cis-reporter, Attagene transcription factor profiling; actives raise or lower the signal. Put shortly:
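Read-out: fluorescent reporter mRNA via RT-PCR and capillary electrophoresis, 24 h post-dose in transiently transfected HepG2. Endogenous factors drive cis-promoter reporters; gain or loss of signal fitted bidirectionally against DMSO.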

Assay [8] is described as follows: ATG_BRE_CIS: Attagene CIS-FACTORIAL HepG2 Assay for human Bone Morphogenetic Protein (BMP) Response Element (BRE) (AID 2282933). The settings on record: HepG2 BMP response element reporter, Attagene transcription factor profiling; actives raise or lower the signal. In a few lines: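 A HepG2 multiplex reporter system measured inducible reporter mRNA 24 h post-dosing. Detection: RT-PCR, 6-FAM primer extension, HpaI digestion, capillary electrophoresis. Activity fitted bidirectionally relative to DMSO.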

Assay [9] deals with Retinoic acid receptor alpha (Homo sapiens) (UniProt P10276). Briefly: ATG_DR5_RAR_CIS: Attagene CIS-FACTORIAL HepG2 Assay for human Retinoic Acid Receptor Alpha (RARE), DR5 submotif (AID 2282934). The settings on record: HepG2 Attagene cis-factorial RARE DR5 reporter, mRNA; actives raise or lower the signal. In a few lines:
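HepG2 cells transiently transfected with multiplexed reporter units; DR5 cis-element drives reporter through endogenous transcription factors. After 24 h dosing, reporter mRNA quantified by RT-PCR, fluorescent labeling, HpaI digestion and capillary electrophoresis; bidirectional fitting versus DMSO.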

Assay [10] has as its target Transcription factor E2F1 (Homo sapiens) (UniProt Q01094). Briefly: ATG_E2F_CIS: Attagene CIS-FACTORIAL HepG2 Assay for human E2F Transcription Factor 1 (AID 2282935). The settings on record: HepG2 Attagene cis-reporter, E2F reporter RNA transcripts; actives raise or lower the signal. Put shortly:
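Transient MRTU transfection of HepG2; 24 h compound exposure; RNA → oligo(dT) RT → PCR → FAM label → HpaI cut → CE fluorescence. Gain/loss of signal fit against DMSO.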

Assay [11] can be described thus: ATG_E_Box_CIS: Attagene CIS-FACTORIAL HepG2 Assay for human Enhancer Box (E-box) (AID 2282936). The settings on record: HepG2 E-box cis-reporter transcription, actives raise or lower the signal. Put shortly:
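Transiently transfected HepG2, endogenous TF-driven reporters, 24 h dosing. Readout: RT-PCR plus capillary electrophoresis of fluorescent reporter fragments. Gain or loss of signal fitted bidirectionally against DMSO baseline.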

A short description of assay [12]: ATG_M_61_CIS: Attagene CIS-FACTORIAL HepG2 Assay for M61 Transcription Factor (Internal Marker) (AID 2282937). The settings on record: HepG2 Attagene CIS-FACTORIAL M61 internal marker reporter; actives raise or lower the signal. In a few lines:
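Human liver HepG2, transient MRTU transfection (cis promoter elements), 24 h compound. Total RNA → oligo(dT) RT → PCR → FAM label → HpaI → CE. Internal background marker; bidirectional fitting, DMSO = baseline.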

Assay [13] is described as follows: ATG_M_19_CIS: Attagene CIS-FACTORIAL HepG2 Assay for M19 Transcription Factor (Internal Marker) (AID 2282939). The settings on record: HepG2 Attagene CIS-FACTORIAL M19 internal marker reporter; actives raise or lower the signal. In a few lines:
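Chemical-treated HepG2 (24 h) with MRTU constructs; reporter transcripts detected by fluorescent RT-PCR fragment analysis on capillary electrophoresis. Internal background marker, DMSO as baseline.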

Assay [14] is described as follows: ATG_ERE_CIS: Attagene CIS-FACTORIAL HepG2 Assay for Estrogen Response Element (ERE) (AID 2282940). The settings on record: HepG2 ERE cis-reporter, Attagene RNA transcript; actives raise or lower the signal. In a few lines: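 Human liver cells (HepG2) bearing transiently transfected, promoter-regulated reporter units were exposed 24 h. Reporter mRNA induction was detected by capillary electrophoresis of labelled RT-PCR products and fitted bidirectionally to DMSO.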

A short description of assay [15]: ATG_Ets_CIS: Attagene CIS-FACTORIAL HepG2 Assay for human Erythroblast Transformation Specific (ETS) (AID 2282941). The settings on record: HepG2 ETS cis-reporter transcription, actives raise or lower the signal. Put shortly:
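RT-PCR/capillary electrophoresis fluorescence read-out of reporter mRNA; HepG2 transient multi-reporter transfection; 24 h compound exposure; gain or loss of signal fitted bidirectionally relative to DMSO.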

Assay [16] deals with Hepatocyte nuclear factor 3-beta (Homo sapiens) (UniProt Q9Y261). Briefly: ATG_FoxA2_CIS: Attagene CIS-FACTORIAL HepG2 Assay for human Forkhead box A2 (FOXA2) (AID 2282942). The settings on record: HepG2 cis-reporter transcription factor activity, 24 h; actives raise or lower the signal. In a few lines: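 Transient MRTU transfection of HepG2 liver cells; 24 h treatment; total RNA → oligo(dT) RT → PCR → FAM primer extension → HpaI cut → CE. Bidirectional fit vs DMSO.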

Assay [17] can be described thus: ATG_FoxO_CIS: Attagene CIS-FACTORIAL HepG2 Assay for human Forkhead box O (FoxO) (AID 2282943). The settings on record: HepG2 Attagene cis-reporter, FoxO element, mRNA; actives raise or lower the signal. Put shortly: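 HepG2 cells transiently transfected with cis-element-driven reporter units report endogenous FoxO activity. After 24 h chemical exposure, reporter mRNA quantified by RT-PCR, fluorescent labeling, HpaI digestion and capillary electrophoresis; bidirectional fit versus DMSO.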

The nature of assay [18]: ATG_GATA_CIS: Attagene CIS-FACTORIAL HepG2 Assay for human GATA Binding Protein (AID 2282944). The settings on record: HepG2 GATA cis-element reporter, Attagene multiplex mRNA; actives raise or lower the signal. Put shortly:
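Transfected cis-reporter HepG2 cells were treated with chemicals for 24 hours. Total RNA was then converted to cDNA, amplified with reporter-specific primers and analysed by fluorescent capillary electrophoresis, using DMSO-treated wells as baseline.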

Assay [19] can be described thus: ATG_GLI_CIS: Attagene CIS-FACTORIAL HepG2 Assay for human Zinc Finger Protein GLI1 (AID 2282945). The settings on record: HepG2, Attagene cis-factorial reporter mRNA, GLI element; actives raise or lower the signal. Put shortly: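 Transiently transfected HepG2 cells report endogenous transcription factor activity via cis-element-driven reporter units. After 24 h compound exposure, reporter mRNA was measured by RT-PCR with capillary electrophoresis; bidirectional fitting against DMSO baseline.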

The nature of assay [20]: ATG_EGR_CIS: Attagene CIS-FACTORIAL HepG2 Assay for human Early Growth Response 1 (EGR1) (AID 2282938). The settings on record: HepG2 Attagene CIS-FACTORIAL EGR reporter mRNA; actives raise or lower the signal. In a few lines:
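Transient transfection of human HepG2 with multiple cis-regulated reporter units, chemical exposure 24 h, total RNA isolated. Reverse transcription, PCR, fluorescent labelling and capillary electrophoresis quantify reporter transcripts; activity fitted bidirectionally against DMSO.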

Activity calls are given as the source filed them. Rule for the calls: active = hit-call score of the fitted dose curve at least 0.9, where 1 is the maximum; inactive = score below 0.9.

Chain of Hepatocyte nuclear factor 3-beta (Homo sapiens) (Q9Y261 whole entry, looked up): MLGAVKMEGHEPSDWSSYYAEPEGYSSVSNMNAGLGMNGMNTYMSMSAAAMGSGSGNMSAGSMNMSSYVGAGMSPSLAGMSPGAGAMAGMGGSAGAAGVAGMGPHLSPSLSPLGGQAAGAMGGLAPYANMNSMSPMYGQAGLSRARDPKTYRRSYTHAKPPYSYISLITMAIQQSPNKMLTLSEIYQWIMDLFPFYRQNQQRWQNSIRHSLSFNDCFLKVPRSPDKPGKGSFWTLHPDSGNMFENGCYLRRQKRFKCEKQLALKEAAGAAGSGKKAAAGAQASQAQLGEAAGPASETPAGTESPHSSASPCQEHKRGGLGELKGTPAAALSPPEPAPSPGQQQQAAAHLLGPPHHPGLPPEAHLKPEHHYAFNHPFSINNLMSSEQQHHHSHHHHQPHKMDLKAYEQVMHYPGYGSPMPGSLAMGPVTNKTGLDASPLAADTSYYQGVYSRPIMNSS
Chain of CCAAT/enhancer-binding protein beta (Homo sapiens) (P17676 whole entry, looked up): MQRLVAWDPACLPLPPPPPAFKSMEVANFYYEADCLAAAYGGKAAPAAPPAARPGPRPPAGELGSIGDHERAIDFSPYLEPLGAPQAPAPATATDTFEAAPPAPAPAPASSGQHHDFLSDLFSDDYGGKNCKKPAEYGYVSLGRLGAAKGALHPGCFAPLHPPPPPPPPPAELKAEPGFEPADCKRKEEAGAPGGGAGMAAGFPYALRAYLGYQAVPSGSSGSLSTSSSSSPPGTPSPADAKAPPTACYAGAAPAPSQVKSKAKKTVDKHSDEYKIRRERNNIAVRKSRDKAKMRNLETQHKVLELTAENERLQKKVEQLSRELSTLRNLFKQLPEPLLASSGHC
Chain of Transcription factor E2F1 (Homo sapiens) (Q01094 whole entry, looked up): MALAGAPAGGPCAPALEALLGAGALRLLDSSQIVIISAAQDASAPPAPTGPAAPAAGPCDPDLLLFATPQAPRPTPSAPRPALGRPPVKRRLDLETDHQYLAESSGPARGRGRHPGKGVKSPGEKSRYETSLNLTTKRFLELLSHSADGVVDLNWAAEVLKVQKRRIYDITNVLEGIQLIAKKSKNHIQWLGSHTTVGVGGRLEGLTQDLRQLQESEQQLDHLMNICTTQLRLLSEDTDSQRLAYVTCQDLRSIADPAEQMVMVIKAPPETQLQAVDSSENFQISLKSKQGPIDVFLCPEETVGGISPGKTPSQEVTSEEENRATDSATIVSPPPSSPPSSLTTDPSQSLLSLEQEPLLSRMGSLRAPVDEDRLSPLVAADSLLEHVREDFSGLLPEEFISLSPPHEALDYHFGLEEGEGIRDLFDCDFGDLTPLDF
Chain of Aryl hydrocarbon receptor (Homo sapiens) (P35869 whole entry, looked up): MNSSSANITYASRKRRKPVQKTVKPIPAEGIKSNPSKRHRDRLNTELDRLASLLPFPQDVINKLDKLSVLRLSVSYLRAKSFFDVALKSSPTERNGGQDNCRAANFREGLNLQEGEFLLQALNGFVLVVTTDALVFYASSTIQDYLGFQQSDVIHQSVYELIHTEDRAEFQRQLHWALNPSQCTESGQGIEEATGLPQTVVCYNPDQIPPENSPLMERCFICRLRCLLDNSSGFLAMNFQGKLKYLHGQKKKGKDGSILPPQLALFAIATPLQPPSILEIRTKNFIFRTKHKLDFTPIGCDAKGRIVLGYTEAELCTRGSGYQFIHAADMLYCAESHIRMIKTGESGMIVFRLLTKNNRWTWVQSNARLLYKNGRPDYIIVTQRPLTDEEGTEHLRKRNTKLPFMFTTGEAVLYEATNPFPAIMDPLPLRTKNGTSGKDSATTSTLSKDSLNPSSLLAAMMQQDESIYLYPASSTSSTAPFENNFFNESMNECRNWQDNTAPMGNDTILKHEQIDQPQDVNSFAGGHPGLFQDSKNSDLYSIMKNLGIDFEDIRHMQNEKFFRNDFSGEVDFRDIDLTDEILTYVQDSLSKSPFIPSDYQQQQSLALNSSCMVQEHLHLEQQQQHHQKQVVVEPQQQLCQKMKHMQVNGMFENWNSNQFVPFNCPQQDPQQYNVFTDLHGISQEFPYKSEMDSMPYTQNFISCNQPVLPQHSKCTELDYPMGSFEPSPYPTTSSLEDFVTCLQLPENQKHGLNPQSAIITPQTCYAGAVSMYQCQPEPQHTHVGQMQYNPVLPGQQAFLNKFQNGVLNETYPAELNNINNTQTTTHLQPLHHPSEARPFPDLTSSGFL
Chain of Retinoic acid receptor alpha (Homo sapiens) (P10276 whole entry, looked up): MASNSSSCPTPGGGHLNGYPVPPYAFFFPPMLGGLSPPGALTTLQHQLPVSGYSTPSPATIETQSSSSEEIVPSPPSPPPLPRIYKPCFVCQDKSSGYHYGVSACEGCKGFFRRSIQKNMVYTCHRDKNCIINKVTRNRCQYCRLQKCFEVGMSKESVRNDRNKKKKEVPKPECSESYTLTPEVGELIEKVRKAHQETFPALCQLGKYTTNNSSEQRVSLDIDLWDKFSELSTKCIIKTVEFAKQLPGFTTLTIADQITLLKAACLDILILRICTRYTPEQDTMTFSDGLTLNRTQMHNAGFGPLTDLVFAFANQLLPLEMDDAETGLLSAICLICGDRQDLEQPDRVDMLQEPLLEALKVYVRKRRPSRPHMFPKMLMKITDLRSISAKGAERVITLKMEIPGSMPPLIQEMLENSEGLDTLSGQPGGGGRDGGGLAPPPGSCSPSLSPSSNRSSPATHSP

Broadly, the AC50 is the midpoint of the concentration-response curve, whichever way the signal moves. For the compound `O=C1CN(N=Cc2ccc([N+](=O)[O-])o2)C(=O)N1`, the result in assay [1], in [2], in [4], in assay [5], in [7] and in assay [8] was inactive. Besides, the result in assay [9], in assay [10], in assay [11], in assay [12], in [13] and in [15] was inactive. The call in assay [16], in [17], in assay [18] and in assay [19] was inactive. Also, the figures for the half-maximal activity concentration (AC50) in assay [3], in [6] and in [14] were 45.7 µM (active), 68.5 µM (active) and 27.6 µM (active), respectively.
With `O=c1[nH]cnc2c1ncn2[C@H]1CC[C@@H](CO)O1`, the outcome in assay [1], in assay [2], in assay [3], in [4], in assay [5] and in assay [6] was inactive. Further, the call in [7], in assay [8], in assay [9], in assay [11], in [12] and in [13] was inactive. Further, the outcome in [14], in assay [15], in [16], in assay [17], in assay [18] and in [19] was inactive.
Regarding `C[Si](C)(C)C(F)(F)C(F)(F)C(F)(F)F`, the result in assay [1], in [2], in assay [3], in assay [4], in assay [5] and in [6] was inactive. Moreover, the outcome in assay [7], in assay [8], in assay [9], in assay [10], in assay [11] and in assay [12] was inactive. Moreover, the compound was classed as inactive in [13], in [14], in assay [15], in assay [16], in assay [17] and in assay [18]. Also, the compound was classed as inactive in assay [19].
On to `COCc1nnc(-c2ccc[n+]([O-])c2)n1-c1c(Cl)c(Cl)cc2[nH]c(=O)c(=O)[nH]c12`, for which the compound was classed as inactive in [1], in assay [3], in assay [4], in [5], in assay [6] and in assay [7]. For the same compound, the outcome in assay [8], in assay [9], in [10], in assay [11], in [12] and in [13] was inactive. Besides, the compound was classed as inactive in assay [14], in [15], in [16], in assay [17], in [18] and in assay [19].
Consider `CC1(C)C(=O)N(Cl)C(=O)N1Cl`, for which the outcome in [1], in assay [2], in assay [3], in assay [4], in assay [5] and in [6] was inactive. Further, the outcome in assay [7], in [8], in assay [11], in assay [12], in [20] and in assay [13] was inactive. For the same compound, the compound was called inactive in assay [14], in [15], in [16], in assay [17], in assay [18] and in assay [19].
`O=C(O)c1ccc2c(c1)nc(C(=O)NC1CCN(C3CC3)CC1)n2Cc1cc(-c2ccc(Cl)s2)on1`: the result in assay [1], in assay [2], in assay [3], in [4], in assay [5] and in assay [6] was inactive. Moreover, the result in assay [7], in [8], in assay [11], in assay [12], in [13] and in assay [14] was inactive. The outcome in assay [15], in assay [16], in assay [17], in [18] and in assay [19] was inactive.
Consider `O=C(O)c1cccc(C(=O)O)c1`, for which the compound was called inactive in assay [1], in [3], in assay [4], in assay [5], in [6] and in assay [7]. Besides, the compound was classed as inactive in assay [8], in assay [9], in assay [10], in [11], in assay [12] and in assay [20]. For the same compound, the compound was classed as inactive in assay [13], in assay [14], in assay [15], in assay [16], in [17] and in assay [18]. For the same compound, the compound was called inactive in assay [19].

Source of the values: PubChem BioAssay (EPA / NIEHS).
